In PubChem BioAssay (Tox21):
Values without a mark were called inactive. Inconclusive results are not listed. Calls of active or inactive are those of the source. Calls follow the shape of the dose curve; as a rule, active = well fitted curve in the direction sought with a large enough effect in the repeat runs; inconclusive = weak or mixed curves; inactive = no such curve, though single readings can be large; an effect the other way counts as inactive or inconclusive.

Assay: A CellTox Green Cytotoxicity Assay to monitor cytotoxicity in HEK293 cells - 0 hour (AID 1224869)
Conditions: CellTox Green fluorescence; series mostly up to 76.8 µM; cytotoxicity: at the top concentration
Procedure, shortened: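 HEK293 cells, 600/well, were preincubated 5 hours and then exposed to compounds at 37 C for up to 40 hours. A cell-impermeant cyanine dye staining dead-cell DNA was read by fluorescence at 0, 8, 16, 24, 32 and 40 h time points.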
% is scaled to controls: 0 for no effect and ±100 for the full control effect.
Also: nearly all actives have a fitted effect of over 50% in size.

Row | SMILES | cytotoxicity | outcome
1 | CCCOC(=O)Cc1ccc(OCC(=O)N(CC)CC)c(OC)c1 | -11.5% [at 35.3 µM] | 
2 | O=C(Cl)C(Cl)Cl | 1.14% | 
3 | CC[C@H](N)c1ccccc1 | -1.37% | 
4 | CC(O)CCl (stereo not given) | 0.422% | 
5 | CCCCCCCC(=O)Cl | -0.224% | 
6 | CCCCCCCCBr | -4.4% | 
7 | O=C(O)C(Cl)Br (stereo not given) | -3.98% | 
8 | COC1=CC(=O)O[C@@H](/C=C/c2ccccc2)C1 | -1.41% | 
9 | ClCCN1CCCC1 | 0.221% [at 35.3 µM] | 
10 | C=CC=O | 0.938% | 
11 | O=C(O)c1c(Cl)ccc2cc(Cl)cnc12 | -4.04% | 
12 | CS(=O)(=O)Cl | 2.87% | 
13 | CCOC(=O)CC(SP(=S)(OC)OC)C(=O)OCC (stereo not given) |  | inactive
14 | [O-][Br+2]([O-])O | -7.38% [at 35.3 µM] | 
15 | Cc1cccc2sc3nncn3c12 | -0.242% | 
16 | CN1C(=O)COc2c(C(=O)NC3CN4CCC3CC4)cc(Cl)cc21 (stereo not given) | 1.35% [at 35.3 µM] | 
17 | CCN(CCO)CCO | 1.85% | 
18 | CON(C)C(=O)Nc1ccc(Br)cc1 | 2.05% | 

Row | SMILES | cytotoxicity | outcome
19 | N=C(N)[Se] | -5.56% | 
20 | ClC1=C(Cl)C2(Cl)C(CBr)CC1(Cl)C2(Cl)Cl (stereo not given) |  | inactive
21 | CN(C)CCN(C)C | 0.207% | 
22 | CC(C)(O)C(Cl)(Cl)Cl | 1.52% [at 35.3 µM] | 
23 | C/C(=N\NC(=O)Nc1cc(F)cc(F)c1)c1ncccc1C(=O)O |  | inactive
24 | C1CN2CCC1CC2 | 1.09% [at 35.3 µM] | 
25 | CCOC1Oc2ccc(OS(C)(=O)=O)cc2C1(C)C (stereo not given) | -3.95% | 
26 | O=CCCl | -8.08% | 
27 | CC#Cc1cc(C)nc(Nc2ccccc2)n1 | -6.14% | 
28 | CCOC(=O)CCl | -8.24% | 
29 | CNC(=O)O/N=C(/CSC)C(C)(C)C | -6.88% | 
30 | CCOC(=O)Nc1cccc(OC(=O)Nc2ccccc2)c1 | -0.101% | 
31 | CCN[C@H](C)Cc1cccc(C(F)(F)F)c1 | 3.71% | 
32 | CC(C)[C@]12CC(=O)[C@H](C)[C@H]1C2 | 1.74% | 
33 | O=C1CCCCC1Cl (stereo not given) | -4.63% | 
34 | [P]#[In] | 0.518% | 
35 | CC(C)(C)C(=O)C(Cl)Cl | -2.22% | 

Assay: qHTS RealTime-Glo MT Cell Viability Assay in HepG2 cells - 40 hour (AID 1224870)
Conditions: RealTime-Glo luminescence; series mostly up to 76.8 µM; activity change, negative = cytotoxic: at the top concentration
Procedure, shortened: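 Real-time viability: cells seeded at 600 per well together with NanoLuc and cell-permeant prosubstrate, compounds added after 5 h incubation. Luminescence tracked at 0, 8, 16, 24, 32 and 40 h of exposure.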

Row | SMILES | activity change, negative = cytotoxic | Potency
36 | CCCOC(=O)Cc1ccc(OCC(=O)N(CC)CC)c(OC)c1 | 0.392% [at 35.3 µM] | 
37 | O=C(Cl)C(Cl)Cl | -1.68% | 
38 | CC[C@H](N)c1ccccc1 | 16.6% | 
39 | CC(O)CCl (stereo not given) | 1.86% | 
40 | CCCCCCCC(=O)Cl | 2.85% | 
41 | CCCCCCCCBr | 0.757% | 
42 | O=C(O)C(Cl)Br (stereo not given) | 2.16% | 
43 | COC1=CC(=O)O[C@@H](/C=C/c2ccccc2)C1 | 3.43% | 
44 | ClCCN1CCCC1 | -0.0707% [at 35.3 µM] | 
45 | C=CC=O | 0.825% | 
46 | O=C(O)c1c(Cl)ccc2cc(Cl)cnc12 | 0.804% | 
47 | CS(=O)(=O)Cl | -0.793% | 
48 | CCOC(=O)CC(SP(=S)(OC)OC)C(=O)OCC (stereo not given) | -0.053% [at 35.3 µM] | 
49 | [O-][Br+2]([O-])O | 23.7% [at 35.3 µM] | 
50 | Cc1cccc2sc3nncn3c12 | 0.728% | 
51 | CN1C(=O)COc2c(C(=O)NC3CN4CCC3CC4)cc(Cl)cc21 (stereo not given) | 2.45% [at 35.3 µM] | 
52 | CCN(CCO)CCO | -0.22% | 
53 | CON(C)C(=O)Nc1ccc(Br)cc1 | 0.369% | 

Row | SMILES | activity change, negative = cytotoxic | Potency
54 | N=C(N)[Se] | -0.309% | 
55 | ClC1=C(Cl)C2(Cl)C(CBr)CC1(Cl)C2(Cl)Cl (stereo not given) | 1.08% [at 35.3 µM] | 
56 | CN(C)CCN(C)C | -0.363% | 
57 | CC(C)(O)C(Cl)(Cl)Cl | 3.48% [at 35.3 µM] | 
58 | C/C(=N\NC(=O)Nc1cc(F)cc(F)c1)c1ncccc1C(=O)O |  | inactive
59 | C1CN2CCC1CC2 | 1.83% [at 35.3 µM] | 
60 | CCOC1Oc2ccc(OS(C)(=O)=O)cc2C1(C)C (stereo not given) | -0.472% | 
61 | O=CCCl | 2.05% | 
62 | CC#Cc1cc(C)nc(Nc2ccccc2)n1 | -7.85% | 
63 | CCOC(=O)CCl | 0.506% | 
64 | CNC(=O)O/N=C(/CSC)C(C)(C)C | 1.07% | 
65 | CCOC(=O)Nc1cccc(OC(=O)Nc2ccccc2)c1 | -0.516% | 
66 | CCN[C@H](C)Cc1cccc(C(F)(F)F)c1 | 1.04% | 
67 | CC(C)[C@]12CC(=O)[C@H](C)[C@H]1C2 | 3.99% | 
68 | O=C1CCCCC1Cl (stereo not given) | -6.13% | 
69 | [P]#[In] | 0.152% | 
70 | CC(C)(C)C(=O)C(Cl)Cl | 0.0895% | 
